High-throughput results from PubChem.
Rows were chosen to be rich in hits. Some 27% of all compounds tested hit in one or more screens of this group.
CYP2C9 act = increases human cytochrome P450 2C9 activity; actives 1.4% (n = 96,000); activation factor at 5 µM; recombinant CYP2C9, luciferin-H conversion, luminescence; hits give high values; factor 1 = untreated enzyme, 0 = blocked; P11712;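 active = activation factor of 2 or more for CYP2C9 at a 5 µM dose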;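 note: 0 = sulfaphenazole-blocked wells and 1 = vehicle-only wells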
Target sequence (P11712 whole entry, looked up): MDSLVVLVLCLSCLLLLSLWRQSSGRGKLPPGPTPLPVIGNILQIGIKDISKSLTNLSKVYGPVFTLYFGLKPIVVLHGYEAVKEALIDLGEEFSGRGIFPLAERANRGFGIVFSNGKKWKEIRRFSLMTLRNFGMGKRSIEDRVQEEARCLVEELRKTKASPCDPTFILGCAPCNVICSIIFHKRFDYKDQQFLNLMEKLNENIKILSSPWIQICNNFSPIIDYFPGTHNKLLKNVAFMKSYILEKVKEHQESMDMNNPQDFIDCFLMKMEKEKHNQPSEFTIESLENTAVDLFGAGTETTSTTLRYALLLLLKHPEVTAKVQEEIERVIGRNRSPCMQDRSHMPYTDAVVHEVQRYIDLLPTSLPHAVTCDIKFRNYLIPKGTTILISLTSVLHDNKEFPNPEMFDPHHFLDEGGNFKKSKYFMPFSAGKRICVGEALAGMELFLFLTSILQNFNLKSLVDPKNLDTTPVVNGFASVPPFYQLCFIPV
CYP2C19 act = increases human CYP2C19 enzyme activity; P33261; activation factor at 5 µM; 96,000 tested, under 10 active; recombinant CYP2C19, luciferin-H EGE luminescence; hits give high values; 0 = fully inhibited enzyme, 1 = untreated enzyme;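 active = activation factor of at least 2 at 5 µM in the primary screen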;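 note: 0 = wells with 2.5 mM tranylcypromine and 1 = vehicle-only wells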
Cav32 inh = inhibitors of human Cav3.2 T-type calcium channel; actives 4% (n = 100,000); O95180; Cav3.2-expressing cells, Fluo-4 calcium fluorescence FDSS; hits give low values; AID 449739; B-score at 10 µM;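 active = single-dose well whose peak fluorescence ratio is a statistical outlier from its plate by either plate-standardised score or position-corrected B-score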
CYP2C19 inhib = inhibitors of human CYP2C19 | P33261 | inhibition, % at 5 µM | CYP2C19 Supersomes, luciferin-H EGE luminescence, 30 min | AID 778 | actives 21% (n = 96,000);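 active = CYP2C19 inhibition above a set limit at 5 µM in the primary screen, cut at about 50% in these data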;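 note: plate controls were negative control wells for no effect and 2.5 mM tranylcypromine positive control for full effect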
CYP2C9 inhib = blocks human cytochrome P450 2C9; CYP2C9 Supersomes, luciferin-H conversion, luminescence; actives 20% (n = 96,000); AID 777; inhibition, % at 5 µM; P11712;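 active = blocking of liver enzyme CYP2C9 beyond about 50% at 5 µM, limit read from the data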
Numbers without * were called inactive; x = no result shown.

SMILES	CYP2C9 act	CYP2C19 act	Cav32 inh	CYP2C19 inhib	CYP2C9 inhib
O=C1c2ccccc2C(O)(c2ncc[nH]2)N1C1CCCCC1 (configuration not stated)	1.1	1.1	-1.03	-5.7	-9.4
CCCn1c(/N=C/c2c[nH]c3ccccc23)nc2ccccc21	0.8	1	0.0127	3.7	15.4
C=CCn1c(SC(CCO)C(=O)NCc2ccco2)nc2sc3c(c2c1=O)CCC3 (configuration not stated)	0.4	0.9	0.0126	13.0	55.6*
COc1ccc2nc(NC3=NCCC3)sc2c1	0.9	1	-0.0466	1.3	7.2
COc1ccc(C(=O)N2CCN(C(=O)c3ccncc3)CC2)cc1	1	0.9	0.0416	10.0	4.6
CCCc1nnc(SCC(=O)N2CCOCC2)n1C	x	x	-0.532	x	x
O=C(C1CC1)N1CCc2[nH]c3ccccc3c2C1	x	x	1.65	x	x
CC(=O)c1cn(CC(=O)Nc2ccccc2)c2ccccc12	0.6	0.5	-0.109	49.4	41.4
CCOC(=O)C1=C(CN2CCSCC2)NC(=O)NC1c1cc(C)ccc1C (configuration not stated)	0.4	0.6	0.331	37.8	55.5*
CCOC(=O)CN(C(=O)CSc1nnc(CNc2ccc(C)cc2C)o1)c1ccccc1	0.5	0.7	-0.161	33.0	47.0
O=C(O)[C@@H]1CCCC[C@@H]1C(=O)N1CCc2ccccc2C1CN1C(=O)c2ccccc2C1=O (some centres not stated)	1.1	1.1	-0.0701	-6.8	-7.9
O=C(O)C1CC(c2ccccc2F)=NO1 (configuration not stated)	1	1	0.414	1.1	-1.2
O=C(NC(=S)Nc1nc2c(s1)CSc1ccccc1-2)c1ccccc1	0.7	0.9	0.309	12.2	29.1
O=C(CCCOc1ccccc1)Nc1nccs1	0.5	0.1	-0.138	86.0*	50.8*
Cc1cccc(OCc2nc(C#N)c(N3CC(C)CC(C)C3)o2)c1 (configuration not stated)	0.2	0.2	-7.34*	82.4*	78.1*
CC1=C(C(=O)Nc2cc(C)ccn2)C(c2ccc(C)cc2)C2=C(CCCC2=O)N1 (configuration not stated)	0.8	0.8	-0.754	18.6	24.3
O=C(Nc1ccc(-c2cc3ccccc3oc2=O)c(Cl)c1)c1cccnc1	2.2*	0.8	2.35	22.2	-120.0
CN(C(=O)c1ccc2c(c1)C(=O)N(CCC1=CCCCC1)C2=O)C1CCCCC1	0.7	0.6	-6.13*	39.3	29.5
Cc1occc1C(=O)NCCc1ccc(Cl)cc1	0.9	0.4	0.212	57.2*	6.2
CC1(C)CC(=O)C=C(NCCN2CCN(C(=O)Nc3ccccc3)CC2)C1	1.1	1	0.538	-2.5	-9.0
CC(C)(C)c1nc(CN2CCOCC2)ccc1O	1.1	0.4	-0.354	59.9*	-6.3
O=[N+]([O-])c1ccc(CSc2nnc(-c3cnccn3)o2)cc1	0.7	0.1	-0.239	89.7*	31.1
O=C(NCC(c1cccnc1)N1CCN(c2ccc(F)cc2)CC1)OCc1ccccc1 (configuration not stated)	0.2	0.1	-1.05	85.3*	82.3*
COCCOC(=O)C1=C(C)OC(N)=C(C#N)C1c1ccc2c(c1)OCO2 (configuration not stated)	0.3	0.2	1.26	80.4*	67.9*
O=C(O)CCC(=O)Nc1ccc(N2CCCCC2)c(C(=O)O)c1	x	x	0.591	x	x
SMILES	CYP2C9 act	CYP2C19 act	Cav32 inh	CYP2C19 inhib	CYP2C9 inhib
O=Cc1ccccc1Oc1ccccc1	0.9	0.9	1.26	11.8	5.5
COc1cccc(NC(=O)COC(=O)c2c3c(nc4ccccc24)CCC(C)C3)c1 (configuration not stated)	0.4	0.6	-2.57	45.0	56.1*
COc1c(Cl)cc(C(=O)O)cc1Cl	x	x	-1.8	x	x
CCCN1C(=O)C(Cc2nc3ccccc3c(=O)n2C)c2ccccc21 (configuration not stated)	0.7	0.5	x	47.5	27.9
CCOC(=O)c1c(C(F)(F)C(F)(F)C(F)(F)C(F)(F)F)n[nH]c1C	0.1	0.1	-3.56	94.8*	91.5*
O=C1c2ccccc2C(=O)C1c1ccncc1	0.1	0.5	-0.172	48.7	91.4*
O=C1c2ccccc2NC(c2ccc(Cl)cc2Cl)N1O (configuration not stated)	0.9	0.8	-0.0861	25.0	13.5
Cc1nn(-c2ccccc2)c2sc(C(=O)OCN3C(=O)c4ccccc4C3=O)cc12	0.8	0.8	-0.0206	23.7	16.5
COc1ccc(N2CCN(Cc3oc(CO)cc(=O)c3O)CC2)cc1	1	1	-0.193	-2.4	-4.7
CCCS(=O)(=O)N1CCCC(c2nc(-c3ccc(OC)cc3)no2)C1 (configuration not stated)	0.2	0.7	0.447	33.8	82.1*
CCOc1ccc(S(=O)(=O)NN)cc1	1	0.8	0.0669	15.5	0.8
CCOc1ccccc1NC(=O)N1CCC(c2nc3ccccc3[nH]2)CC1	1.5	0.4	0.172	63.4*	-47.4
CC1=C(C(=O)Nc2ccccc2)C(c2ccc3c(c2)OCO3)C2=C(CCCC2=O)N1 (configuration not stated)	0.5	0.3	0.0188	66.4*	52.8*
Cc1ccc2nc3c(cc(C(=O)NCCCn4ccnc4)n3C)c(=O)n2c1	0.1	0.1	0.0202	88.7*	89.6*
CCOC(=O)c1ccc(Nc2cc(C)nc(C)c2C(=O)OCC)cc1	0.5	0.1	-0.00249	88.8*	52.3*
Cc1cccc2sc(NC(=O)CSc3nc4ccccc4o3)nc12	1	1	-0.392	-1.2	4.2
Cc1cc2cc(CNC(=O)c3ccc4c(c3)OCO4)ccc2[nH]1	0.9	0.6	-0.402	41.6	12.3
COC(=O)c1ccc2c(c1)SC1=C(CCCC1=O)N2	0.8	0.2	-1.77	82.9*	20.1
O=C(Nc1ccccc1)N(CCN1CCOCC1)Cc1ccccc1F	0.1	0.4	0.727	55.5*	88.8*
COc1ccc(Cl)cc1CN1CCN(c2nc(C)cc(C)c2C#N)CC1	0.2	0.1	-0.218	92.1*	78.7*
COC(=O)Nc1ncc(CN2CCc3ccccc3C2)s1	1	0.2	-0.563	75.6*	2.4
CCOC(=O)C1C(=O)C=C(c2ccc(C)cc2)CC1c1ccco1 (configuration not stated)	0.2	0.5	-2.69	53.6*	79.5*
O=C(CCNS(=O)(=O)c1ccc(Br)s1)N1CCCCC1	1.7	0.3	0.598	67.8*	-66.4
CC(C)C(=O)N1CCN(c2ccccc2NC(=O)c2cccc(Cl)c2)CC1	0.7	0.8	-3.39	22.4	30.4
COCCNC(=O)CN(C(=O)CCC(=O)Nc1nccs1)c1ccccc1OC	0.7	0.9	-0.196	10.8	33.6
